In PubChem BioAssay (Tox21):
Results filed as inconclusive are left out. Entries that show only a call come without a potency. Calls of active or inactive are those of the source. Calls come from the whole dose curve; as a rule, active = well fitted activation curve with a large enough effect in the repeat runs; inconclusive = weak or mixed curves; inactive = no such curve, though single readings can be large or run the other way.

Molecular target: Nuclear receptor subfamily 1 group I member 3 (Homo sapiens) (UniProt Q14994)
Assay: qHTS assay to identify small molecule agonists of the constitutive androstane receptor (CAR) signaling pathway (AID 1224839); note: nearly all actives have a fitted effect of over 15% in size;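 for activation: HepG2 cells stably carrying human CAR and a CYP2B6 luciferase reporter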
Details: HepG2 hCAR CYP2B6-luciferase, agonist mode, 24 h; series mostly up to 92.4 µM
From the text: National Center for Advancing Translational Sciences [NCATS] NIH Chemical Genomics Center [NCGC] U.S. Environmental Protection Agency [EPA] National Institutes of Environmental Health Sciences [NIEHS] National Toxicology Program [NTP] Assay overview: The constitutive androstane receptor (CAR) is a nuclear receptor which regulates multiple drug metabolizing enzymes (DMEs) and transporters. Activating CAR will generally increase the transcription and subsequent translation of CYP2B6 and CYP3A4. These two DMEs represent about 50% of the drug metabolizing potential in the body. […] Recently, there have also been studies performed indicating CARs role in energy metabolism and cancer therapy. Therefore, inducing CARs activity could have a potential effect on diabetes and cancer. Identifying environmental toxins and compounds which modulate CAR, through the use of the Tox21 10K compound collection, will be an important step in determining the toxicity and potential therapeutic effects these factors will have on the human body.
Assay Protocol Summary: A double-stable (hCAR and CYP2B6-2.2kb) transfected cell line, derived from human hepatoma (HepG2) cells, was utilized for the duration of the quantitative high-throughput screens. The HepG2-CYP2B6-hCAR cells suspended in DMEM culture medium supplemented with 10% FBS, 5 ug/mL blasticidin, 0.5 mg/mL geneticin, 100 U/mL penicillin and 100 ug/mL streptomycin were dispensed at 2500 cells/4 uL/well in 1536-well white solid bottom plates using a Multidrop Combi. After the assay plates were incubated at 37 C/5% CO2 for 4 hrs, 23 nL of compounds at 15 concentrations (from 5-48 columns) or positive control (from 1 to 4 columns) were transferred to the assay plates using a Pintool station. One uL of PK11195, was added using a Flying Reagent Dispenser to generate a final concentration of 0.75 uM PK11195 inside each well. After a 24 hr incubation period at 37 C/5% CO2, four uL of ONE-Glo reagent was added into the assay plates using a Flying Reagent Dispenser. After a 30 min incubation period at room temperature, the luminescence intensity in the assay plates was measured using a ViewLux plate reader.
Potency is the fitted concentration of half-maximal effect.

Chain of Nuclear receptor subfamily 1 group I member 3 (Homo sapiens) (Q14994 whole entry, looked up): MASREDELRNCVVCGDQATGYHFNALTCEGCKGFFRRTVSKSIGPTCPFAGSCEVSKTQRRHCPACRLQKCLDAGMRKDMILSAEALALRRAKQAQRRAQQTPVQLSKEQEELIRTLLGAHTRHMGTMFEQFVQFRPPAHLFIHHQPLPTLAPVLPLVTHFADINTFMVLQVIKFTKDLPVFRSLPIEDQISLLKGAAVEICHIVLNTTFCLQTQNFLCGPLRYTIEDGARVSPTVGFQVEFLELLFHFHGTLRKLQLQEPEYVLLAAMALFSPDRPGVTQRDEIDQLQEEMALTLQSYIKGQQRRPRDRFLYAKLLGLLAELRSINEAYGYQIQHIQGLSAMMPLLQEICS

Row | SMILES | Potency
1 | CC(=O)Nc1cc(S(=O)(=O)O)cc2cc(S(=O)(=O)O)c(N=Nc3ccccc3)c(O)c12 | inactive
2 | C[C@H]1C[C@H](O)c2ccsc2S1(=O)=O | inactive
3 | CN1CC(=O)N2[C@H](c3ccc4c(c3)OCO4)c3[nH]c4ccccc4c3C[C@@H]2C1=O | inactive
4 | Cc1ccc(C(C)(C)O)cc1 | inactive
5 | CN1C(=O)OC(C)(C)C1=O | inactive
6 | Cc1ccco1 | inactive
7 | CC(C)(c1ccccc1)c1ccccc1 | 45.1 µM (active)
8 | CC/C=C1/OC(=O)c2ccccc21 | inactive
9 | CC(C)=CCC/C(C)=C/CC/C(C)=C/CCC(=O)OC/C=C(\C)CCC=C(C)C | inactive
10 | C1COC1 | inactive
11 | CC(C)=CC(=O)C=C(C)C | inactive
12 | CC(=O)c1cc2ccccc2s1 | inactive
13 | C=CC(=O)[O-].C=CC(=O)[O-].[Zn+2] | inactive
14 | Nc1nnc(-c2ccc([N+](=O)[O-])o2)o1 | inactive
15 | Clc1ccc(Nc2nnc(Cc3ccncc3)c3ccccc23)cc1 | 7.5 µM (active)
16 | CC1(CN2CCC(n3c(=O)[nH]c4ccccc43)CC2)OCc2ccccc2-n2cccc21 (stereo not given) | inactive
17 | C[C@]12CC[C@@H]3c4ccc(O)cc4CC[C@H]3[C@@H]1CC[C@@H]2OC(=O)CCC1CCCC1 | 15.4 µM (active)
18 | CCOC(=O)OC(C)OC(=O)[C@@H]1N2C(=O)[C@@H](NC(=O)[C@H](N)c3ccccc3)[C@H]2SC1(C)C (stereo not given in full) | inactive
19 | CCCCCC[C@@H](O)C/C=C\CCCCCCCC(=O)O | inactive
20 | CCC(=O)OC | inactive

Row | SMILES | Potency
21 | CC(C)c1nc(CN(C)C(=O)N[C@H](C(=O)N[C@@H](Cc2ccccc2)C[C@H](O)[C@H](Cc2ccccc2)NC(=O)OCc2cncs2)C(C)C)cs1 | inactive
22 | CCCCCCCCN | inactive
23 | O=C(O)C[C@H](NC(=O)OCc1ccccc1)C(=O)O | inactive
24 | CCCCN1CCCC1C(=O)Nc1c(C)cc(C)cc1C (stereo not given) | 29.8 µM (active)
25 | O=c1cc(-c2ccccc2)oc2ccc3ccccc3c12 | 4.86 µM (active)
26 | OC1(c2ccccc2)CCNCC1 | inactive
27 | CN(C(=O)CN(CCO)CC(=O)N(C)C(C)(C)Cc1ccccc1)C(C)(C)Cc1ccccc1 | inactive
28 | O=C(Cn1ccnc1[N+](=O)[O-])NCCO | inactive
29 | CCN(CC)CCNC(=O)COc1ccc(OC)cc1 | inactive
30 | CCCCC(CC)COP(=O)(O)O (stereo not given) | inactive
31 | Cc1cc(C)cc(N)c1 | inactive
32 | CC(C)C[C@H](NC(=O)[C@H](CCc1ccccc1)NC(=O)CN1CCOCC1)C(=O)N[C@@H](Cc1ccccc1)C(=O)N[C@@H](CC(C)C)C(=O)[C@@]1(C)CO1 | inactive
33 | O=C1CCCCCCCCCCOCCCCO1 | inactive
34 | Brc1cc2ccccc2c2ccccc12 | 17.4 µM (active)
35 | C=C1C[C@@]23CC[C@H]4[C@@](C)(CCC[C@@]4(C)C(=O)O[C@@H]4O[C@H](CO)[C@@H](O)[C@H](O)[C@H]4O)[C@@H]2CC[C@]1(O[C@@H]1O[C@H](CO)[C@@H](O)[C@H](O[C@@H]2O[C@H](CO)[C@@H](O)[C@H](O)[C@H]2O)[C@H]1O[C@@H]1O[C@H](CO)[C@@H](O)[C@H](O)[C@H]1O)C3 | inactive
36 | Nc1ncnc2c1ncn2[C@H]1CC[C@@H](CO)O1 | inactive
37 | C=C/C(C)=C/C/C=C(\C)CCC=C(C)C | inactive
38 | COc1ncnc(NS(=O)(=O)c2ccc(N)cc2)c1OC | inactive
39 | Cc1cc2c(OCC(CNC(C)(C)C)OC(=O)c3ccccc3)cccc2[nH]1 (stereo not given) | inactive
40 | CC(=O)NC1(c2cccc(F)c2)CCN(CC[C@@]2(c3ccc(Cl)c(Cl)c3)CN(c3ccccc3)C(=O)CO2)CC1 | inactive
